# TRAIL sens C8: sensitizes caspase-8 expressing cells to TRAIL; NB7+C8 cells + TRAIL, ATPlite viability luminescence; inhibition (viability loss, TRAIL sensitization), % at 10 µM; hit rate 1% among 360,000;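 active = compounds causing at least 50% loss of cell viability in the single-dose screen, relative to plate controls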
# SENP6 inh: blocks the human protease SENP6; Q9GZR1; Recombinant SENP6 catalytic domain, aminoluciferin luminescence; inhibition, % at 10 µM; hit rate 1.8% among 330,000; AID 2599;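 active = inhibition above about 50% at the single tested dose, limit read from the data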;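 note: plate controls were DMSO wells with enzyme for no effect and DMSO wells lacking enzyme for full effect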
# Target sequence (Q9GZR1 628-1112 limits assumed): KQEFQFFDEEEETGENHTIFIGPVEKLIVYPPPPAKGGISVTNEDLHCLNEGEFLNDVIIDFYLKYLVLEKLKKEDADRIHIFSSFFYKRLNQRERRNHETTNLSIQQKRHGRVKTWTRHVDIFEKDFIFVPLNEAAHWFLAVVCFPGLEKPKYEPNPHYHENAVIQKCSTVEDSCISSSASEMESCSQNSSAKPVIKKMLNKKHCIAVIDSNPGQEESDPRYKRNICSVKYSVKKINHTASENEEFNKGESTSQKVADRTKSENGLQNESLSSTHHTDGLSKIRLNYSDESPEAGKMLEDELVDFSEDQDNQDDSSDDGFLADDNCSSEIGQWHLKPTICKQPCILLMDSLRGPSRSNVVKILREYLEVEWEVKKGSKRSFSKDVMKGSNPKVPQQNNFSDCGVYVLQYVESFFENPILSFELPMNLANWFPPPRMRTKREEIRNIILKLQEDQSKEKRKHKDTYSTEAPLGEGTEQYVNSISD
# SENP8 block-1: SENP8 protease inhibition | Q96LD8 | inhibition, % at 10 µM | purified SENP8, Z-RLRGG-aminoluciferin cleavage, luminescence | hit rate 1.2% among 330,000; in the data active = inhibition above about 50%
# Target sequence (Q96LD8 whole entry, looked up): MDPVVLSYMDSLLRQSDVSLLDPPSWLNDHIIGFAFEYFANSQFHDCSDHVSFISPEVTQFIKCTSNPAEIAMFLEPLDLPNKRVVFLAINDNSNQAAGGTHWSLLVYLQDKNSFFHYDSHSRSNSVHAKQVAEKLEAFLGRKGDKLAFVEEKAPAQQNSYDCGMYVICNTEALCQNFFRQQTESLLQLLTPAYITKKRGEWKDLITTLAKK
# SENP8 block-2: inhibitors of human SENP8 protease; Q96LD8; recombinant SENP8, Nedd8 substrate fluorescence; inhibition, % at 20 µM; hit rate 0.64% among 360,000; AID 602440; in the data active = inhibition mostly above about 40%, no sharp cut-off; inactive = mostly below about 27%
# SENP7 inh: blocks the human protease SENP7 | inhibition, % at 5 µM | AID 434973 | hit rate 1.5% among 330,000 | Q9BQF6 | recombinant SENP7, Z-RLRGG-aminoluciferin luminescence, 40 min;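 active = inhibition above about 50% at the single test dose, limit read from the data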;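 note: plate controls were DMSO with enzyme for no effect and no enzyme buffer wells for full effect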
# PPC-1+TRAIL kill: kills PPC-1 cancer cells in the presence of TRAIL | hit rate 0.41% among 220,000 | cell killing (% activity), % at 4 µM or 5 µM | AID 1443 | PPC-1 cells + TRAIL, ATPLite viability luminescence;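 active = cell killing above 50% in the first pass at 4 µM, then a duplicate retest at 5 µM averaging 50% or more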;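 note: plate controls were cells with TRAIL plus DMSO for no effect and medium-only wells lacking cells for full effect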
# PPC-1 tox: kills PPC-1 cells. shares compounds with PPC-1+TRAIL kill. PPC-1 viability, ATPlite luminescence, overnight. cytotoxicity, % at 5 µM. hit rate 50% among 1,200. AID 1447;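 active = reconfirmed compounds whose average cytotoxicity reaches 50% or more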;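 note: 0% = DMSO-treated cells and 100% = wells holding medium but no cells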
# The depositor's hits bear a star; i = inactive; nt = no result given. Compounds with a hit are over-represented: about 3% of the library has one in this group of screens.
SMILES,TRAIL sens C8,SENP6 inh,SENP8 block-1,SENP8 block-2,SENP7 inh,PPC-1+TRAIL kill,PPC-1 tox
Cc1cc(C)c(S(=O)(=O)Nc2cc(C)on2)c(C)c1,-22.1,-3.8,-4.8,-2.0,4.6,nt,nt
COc1ccc(S(=O)(=O)Oc2ccc3ccccc3c2)cc1,-9.0,-13.2,-19.6,9.1,-2.7,-2.5,nt
COc1ccc(N=Nc2ccc(O)c3ncccc23)cc1,30.7,-10.8,-16.7,27.7,-7.3,39.0,48.6
CC(C)CC(=O)Nc1ccc(-c2cn3ccsc3n2)cc1,82.8*,1.8,-16.4,8.0,-11.9,71.4*,71.0*
Nc1ccc2c(c1)C(=O)c1ccccc1-2,-19.3,-5.7,-11.3,9.7,-4.6,nt,nt
Cc1ccc(C(=O)/C=C/c2cn(CN3CCN(C)CC3)c3ccccc23)cc1,5.5,11.9,-11.1,-278.9,-4.0,12.6,nt
COC(=O)c1ccc(N/N=C/c2cc([N+](=O)[O-])cc(OC)c2O)cc1,-0.6,33.8,29.1,35.2,17.1,-9.5,nt
Clc1cc(Cl)c2nc(N3CCOCC3)sc2c1,5.2,-38.9,13.9,0.7,25.3,-10.2,nt
C(=N\Nc1nc2ccccc2[nH]1)/c1ccc2ncccc2c1,81.3*,-25.2,-9.6,-398.1,31.0,70.5*,71.7*
O=C(Nc1ccc2c(c1)nc1n2CCSC1)c1ccccc1,62.2*,37.1,13.4,-29.0,41.6,57.4*,48.9
CC(C)(C)C(=O)Nc1ccc(-c2cn3ccsc3n2)cc1,89.7*,-4.2,-4.9,16.7,0.8,90.7*,90.4*
Cc1cccc(OCC(=O)NCC(C)(C)N2CCOCC2)c1,-1.2,-7.9,-11.7,6.2,-0.5,nt,nt
CN(CC(=O)Nc1ccc(S(=O)(=O)N2CCCC2)cc1)Cc1c(F)cccc1Cl,9.2,-9.0,-6.9,5.9,-8.9,2.4,nt
CC(=N\NC(=O)c1ccc([N+](=O)[O-])cc1)/C(=N/O)C(=O)Nc1ccccc1,2.4,-9.1,3.8,10.7,0.3,nt,nt
COc1ccc(OC)c(S(=O)(=O)Nc2ccc3c(c2)C(=O)OC3)c1,16.4,-15.4,-0.5,21.3,2.9,-2.1,nt
CCOc1ccc(C/C(N)=N/n2cnnc2)cc1,-15.6,-13.1,-2.8,20.8,-2.7,14.9,16.8
COc1cccc(C(=O)c2ccccc2NC(C)=O)c1,4.2,nt,nt,-7.8,nt,nt,nt
CC(C)c1nc(NCC2CCCO2)c(C#N)c2c1COC(C)(C)C2 (stereo not given),-11.9,-2.3,3.7,i,-2.2,-2.4,-7.0
O=C(N/N=C/c1ccccc1[N+](=O)[O-])c1ccc2c(c1)OCCO2,92.6*,71.5*,43.1,-41.8,45.9,93.2*,93.0*
C(=N\Nc1ccccn1)/c1cccnc1,0.1,-15.0,-21.9,5.4,-12.3,nt,nt
Cc1ccc(NCc2ccccc2O)c(C)c1,1.6,-2.1,-8.6,2.0,-2.4,9.6,9.6
Brc1cccc(-c2nc3c4ccccc4ccn3c2Cc2ccccc2)c1,-5.4,nt,nt,-220.0,nt,nt,nt
N#CCCn1cc(C(=O)CN2C(=O)NC3(CCc4ccccc43)C2=O)c2ccccc21 (stereo not given),-1.1,nt,nt,-3.9,nt,nt,nt
COCC(=O)NC1CC(C)(C)Cc2c1cnn2-c1ccc(F)cc1 (stereo not given),10.2,-7.4,-12.5,0.0,9.4,nt,nt
C(=N\Nc1nc(-c2ccccn2)nc2ccccc12)/c1ccccc1,nt,-5.5,-4.8,nt,-6.7,69.0*,73.4*
SMILES,TRAIL sens C8,SENP6 inh,SENP8 block-1,SENP8 block-2,SENP7 inh,PPC-1+TRAIL kill,PPC-1 tox
Cc1ccccc1NC(=O)CSc1nnc(CNC(=O)c2ccc3c(c2)OCO3)n1C,6.8,-35.3,-4.5,4.4,-9.8,nt,nt
O=C(c1ccccc1Sc1ccccc1[N+](=O)[O-])N1CCCCC1,-26.3,6.1,8.8,7.2,5.4,0.4,nt
COC(=O)CC1COc2ccccc2N1C(=O)/C=C/c1ccccc1 (stereo not given),3.9,-8.4,-2.6,20.6,-0.7,nt,nt
COc1ccc(OC)c(CCNC(=O)c2cccc(NC(=O)C3=C(C)OCCS3)c2)c1,7.1,0.6,-1.4,2.0,-2.0,nt,nt
CSc1ccc(S(=O)(=O)NC2CCCCCC2)cc1,-8.8,-2.7,-1.8,16.9,-7.0,-0.4,1.4
NN1C(=O)/C(=C\c2ccco2)SC1=S,-8.7,-30.5,-3.6,28.7,-3.8,3.1,nt
CC1CCN(c2nc3ccc(C(=O)NCCCN4CCCCC4)cc3s2)CC1,7.3,0.3,-3.6,-1.1,-2.8,nt,nt
Cc1ccc(CCN2C(Nc3ccccc3)=NC[C@@H]2C)cc1,-0.1,3.5,6.7,23.7,4.6,nt,nt
COCCn1nnnc1C(c1cc2ccc(OC)cc2[nH]c1=O)N1CCN(C2CCCCC2)CC1 (stereo not given),2.4,8.6,1.5,-115.3,1.3,-20.5,-0.1
Cc1cccc(C)c1NC(=O)CNC(=O)c1ccc(COc2ccccc2)cc1,-9.5,-10.3,-0.7,19.4,3.3,nt,nt
Cc1cc(C)n2c(SCc3ccc(Br)cc3)nnc2n1,-13.0,5.4,-0.7,18.2,-4.8,10.4,nt
CCc1ccc(N2CCN(S(=O)(=O)CC34CCC(CC3=O)C4(C)C)CC2)cc1 (stereo not given),19.1,7.4,8.5,19.9,8.3,nt,nt
CCOc1ccc(-c2nc3scc(-c4cccs4)c3c(=O)[nH]2)cc1,3.7,-1.2,-0.1,-425.0,-3.8,6.6,nt
O=C(c1nc2nc(-c3ccccc3)cc(C(F)(F)F)n2n1)N1CCCCC1,0.0,-18.7,8.4,-72.3,4.8,-2.5,-9.6
O=C(C[C@@H]1CC[C@H](NC(=O)Cc2ccccn2)[C@@H](CO)O1)NCCc1ccccc1,-3.9,nt,nt,15.8,nt,nt,nt
O=C(N/N=C/c1cc(O)ccc1[N+](=O)[O-])c1ccc2c(c1)OCCO2,89.5*,-11.0,-9.4,6.1,6.3,80.2*,82.7*
CC(C)NC(=O)COC(=O)c1cc(F)c(F)cc1Cl,0.2,-12.9,-11.0,14.5,-3.5,9.5,14.6
c1cnc2nc(-c3ccc4c(c3)OCO4)cn2c1,23.4,-9.2,-26.9,-411.7,-7.2,26.3,nt
COc1ccc(/C=C/C(=O)c2ccoc2)cc1,-1.3,5.7,-17.4,-12.5,-5.8,10.1,nt
COCCn1c(-c2ccc(Br)cc2)csc1=Nc1cccnc1,7.0,0.8,-12.5,8.3,-3.2,2.8,6.2
Cc1ccccc1-c1cn(-c2ccccc2)c(=S)[nH]1,0.2,-27.9,7.7,-21.0,5.8,nt,nt
CC(=O)N1C(C(=O)O)Cc2c([nH]c3ccccc23)C1(C)C (stereo not given),-14.7,-10.0,4.7,9.0,-1.9,nt,nt
Cc1cc(C(=O)COC(=O)c2ccc[nH]c2=O)c(C)n1C1CC1,12.8,-35.3,-4.1,5.0,-3.2,24.2,nt
COc1cc(CC(=O)OCC(=O)NCc2cccs2)cc(OC)c1OC,9.2,-4.4,8.9,5.3,-4.0,nt,nt
CS(=O)c1nc(-c2ccc(Br)cc2)cc(-c2ccccc2)c1C#N (stereo not given),81.0*,-37.7,-7.2,-22.9,-11.7,71.2*,73.4*
